From PubChem BioAssay (NCATS) come the findings set out here.

Where “and” joins values, the source holds several entries; their conditions need not be identical. Identical values can stand only once. Unmarked numbers belong to inactive results.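 The calls were made as follows: active = compounds whose dose series gives a full or clear partial fitted curve of increased nuclear translocation; inconclusive = weak partial curve or effect only at the top dose; inactive = no dose-dependent translocation response.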
Potency is read from the fitted curve at half-maximal effect.

The assay deals with Glucocorticoid receptor (Homo sapiens) (UniProt P04150). Put plainly: GR-GFP Redistribution (AID 450). The note with it: U2OS GR-GFP nuclear translocation, laser cytometry, 2 h. The source says: NIH Molecular Libraries Screening Centers Network [MLSCN]
Sequence of Glucocorticoid receptor (Homo sapiens) (P04150 whole entry, looked up): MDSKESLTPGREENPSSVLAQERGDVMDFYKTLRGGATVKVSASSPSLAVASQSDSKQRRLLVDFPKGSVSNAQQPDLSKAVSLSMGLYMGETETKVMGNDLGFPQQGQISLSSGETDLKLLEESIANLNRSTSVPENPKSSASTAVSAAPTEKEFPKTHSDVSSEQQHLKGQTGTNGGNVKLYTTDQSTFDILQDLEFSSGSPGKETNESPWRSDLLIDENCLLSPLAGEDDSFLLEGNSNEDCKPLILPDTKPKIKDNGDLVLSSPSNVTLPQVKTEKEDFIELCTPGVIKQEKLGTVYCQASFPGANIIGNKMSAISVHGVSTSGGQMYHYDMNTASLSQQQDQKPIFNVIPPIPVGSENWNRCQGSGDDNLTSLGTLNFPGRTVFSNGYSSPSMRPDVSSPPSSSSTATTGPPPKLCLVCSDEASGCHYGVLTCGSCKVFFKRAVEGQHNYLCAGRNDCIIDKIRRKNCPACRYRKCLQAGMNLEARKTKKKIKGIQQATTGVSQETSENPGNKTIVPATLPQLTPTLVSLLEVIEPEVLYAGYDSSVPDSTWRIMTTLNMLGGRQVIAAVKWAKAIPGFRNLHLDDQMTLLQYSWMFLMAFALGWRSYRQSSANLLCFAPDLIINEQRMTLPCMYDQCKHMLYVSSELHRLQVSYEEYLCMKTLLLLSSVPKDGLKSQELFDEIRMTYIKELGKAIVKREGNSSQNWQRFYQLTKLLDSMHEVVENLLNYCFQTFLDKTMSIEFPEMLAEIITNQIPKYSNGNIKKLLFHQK
NIH Chemical Genomics Center [NCGC]
The glucocorticoid receptor (GR) Redistribution assay (BioImage) enables the visualization of GR cytoplasmic to nuclear translocation by the use of a GR-GFP fusion. GR is normally cytosolic, however ligands such as dexamethasone, cause nuclear translocation where the protein binds to response elements and interacts with various co-factors to modulate transcription. Because both functional agonists and antagonists can induce nuclear translocation, this assay can detect ligands regardless of their effects on gene expression. GR-GFP expressing U20S cells were used here. Dexamethasone was the positive control for translocation and data normalization. Detection of nuclear translocation was performed in 1536-well plates using the Acumen laser scanning plate cytometer (TTP LabTech). Validation of this assay and a detailed protocol have been described.
NCGC Assay Protocol Summary:
GR-GFP U2OS cells were maintained in DMEM with Glutamax and high glucose, 1% v/v penicillin-streptomycin, and 0.5 mg/mL Geneticin. For cell culture, 10% […] fetal bovine serum (FBS) was used (Invitrogen #26140-079). For cell plating 10% dextran, charcoal-stripped FBS (Hyclone SH30068.03) was used. U2OS cells were trypsin treated, suspended in medium, and passed through a 40 um basket filter. The cells were seeded at 600 cells/5 uL/well into clear-bottom black sided 1536-well plates and incubated for approximately 20 hrs, 37degC, 5%, CO2 in a tissue culture incubator. Twenty-three nL of compound was delivered by pin tool and the plates were incubated as above for 2 hrs. The compounds were tested as a 7-point titration ranging from 46 uM to 0.6 nM. The cells were fixed using the Kalypsys Washer/Dispenser station. The fixing protocol involved aspiration of the cell media, addition of 6 uL/well of PBS, aspiration of PBS, addition of 5uL/well of 100% methanol, aspiration of methanol, and addition of 3 uL/well PBS with 1.5 uM propidium iodide (PI). The plates were read by the Acumen Explorer using a 1 x 8 um scan of the whole well area. PI fluorescence triggered the collection of PI and GFP signals. A nuclei population was defined by a 10 to 100 um width and depth filter that eliminated small and large fluorescent particles. Two subpopulations of nuclei were then defined by peak intensity of GFP fluorescence to obtain translocated and untranslocated objects. The number of translocated objects was used for data normalization.
Keywords: NIH Roadmap, MLSCN, MLI, MLSMR, sOGT, qHTS, NCGC
For the compound `COc1cc(/C=C(\C#N)C(=O)c2ccc(O)c(O)c2)cc(I)c1O`, the Potency was > 46 µM.
For the compound `NCCCCN`, the Potency is > 46 µM.
Take `Cc1cccc(C(=O)NCN2CCN(c3ccccc3C#N)CC2)c1`: the Potency is > 46 µM.
With `O=c1ccc2c(OCCCCc3ccccc3)c3ccoc3cc2o1`, the Potency was > 46 µM.
`C[C@](Cc1ccc(O)c(O)c1)(NN)C(=O)O`: the Potency is > 46 µM.
`O=C(O)C1=CCNCC1`: the Potency was > 46 µM.
Take `CCCC(=O)NCCc1c2n(c3ccc(OC)cc13)CCCc1ccccc1-2`: the Potency is > 46 µM.
Take `NC1(C(=O)O)CCCCC1`: the Potency was > 46 µM.
Under `Nc1nc2ccc(Cl)cc2c2nc(-c3ccco3)nn12` stands > 46 µM.
Turning to `NC1(C(=O)O)CC1`, the Potency was > 46 µM.
In the case of `O=c1[nH]ccc2c(O)cccc12`, the Potency is > 46 µM.
In the case of `Cn1c(=O)[nH]c2ncn(C)c2c1=O`, the Potency was > 46 µM.
Under `O=C(O)C1=CCCNC1` stands > 46 µM; under `Cn1cc(C(=O)OCC2CCN(CCNS(C)(=O)=O)CC2)c2ccccc21`, > 46 µM; under `CCCCCCCC/C=C\CCCCCCCC(=O)NCCc1ccc(O)c(O)c1`, > 46 µM.
Take `Fc1ccc(CN(C2=NCCN2)c2c(Cl)cccc2Cl)cc1`: the Potency is > 46 µM.
Under `S=C(S)N1CCCC1` stands > 46 µM; under `N[C@H](C(=O)O)[C@H](O)C(=O)O`, > 46 µM; under `COc1cc(CC(=O)O)ccc1O`, > 46 µM.
Consider `COc1ccccc1N1CCN(CCCNc2c(C)c(=O)n(C)c(=O)n2C)CC1`, for which the Potency is > 46 µM.
For the compound `CCCc1c(OCCCOc2ccc(OCC(=O)O)cc2)ccc(C(C)=O)c1O`, the Potency is > 46 µM.
As to `N=C(N)c1ccc(N)cc1`, the Potency was > 46 µM.
Take `CNc1cc(NS(=O)(=O)c2ccc(N)cc2)nc(NC)n1`: the Potency was > 46 µM.
Regarding `COc1ccc2c(c1)c(CC(=O)O)c(C)n2Cc1ccc(Cl)cc1`, the Potency was > 46 µM.
Under `Cc1cc2c(cc1Cl)N(C(=O)Nc1ccnc3ccccc13)CC2` stands > 46 µM.
Turning to `C[C@H](NC(=O)/C(C#N)=C/c1ccc(O)c(O)c1)c1ccccc1`, the Potency is > 46 µM.
In the case of `C=CCn1c(=O)c2c(nc(-c3ccc(S(=O)(=O)O)cc3)n2C)n(C)c1=O`, the Potency was > 46 µM.
In the case of `CCCCCCCCCCCCCCSCC(=O)O`, the Potency was > 46 µM.
Under `CN[C@H](CC(=O)O)C(=O)O` stands > 46 µM.
For the compound `CCC(=O)N1CCN(C(=O)c2ccccc2)CC1`, the Potency was > 46 µM.
Take `N[C@@H](CS(=O)O)C(=O)O`: the Potency was > 46 µM.
In the case of `CC[C@H](NC(=O)c1c(C)c(-c2ccccc2)nc2ccccc12)c1ccccc1`, the Potency was > 46 µM.
On to `COC(=O)[C@H](NC(=O)c1cc(-c2ccccc2)nc2ccccc12)c1ccccc1`, for which the Potency is > 46 µM.
Consider `CCCCCC[C@@H]([C@@H](C)O)n1cnc2c(N)ncnc21`, for which the Potency was > 46 µM.
Under `Cc1nc2c(OCc3ccccc3)cccn2c1CC#N` stands > 46 µM; under `O=C(O)c1cc2cc(F)ccc2[nH]1`, > 46 µM and > 20.6 µM; under `N#C/C(=C\c1ccc(O)c(O)c1)C(=O)NCCCNC(=O)/C(C#N)=C/c1ccc(O)c(O)c1`, > 46 µM.
In the case of `C/C(=C\c1ccc(C(=O)O)cc1)c1ccc2c(c1)C(C)(C)CCC2(C)C`, the Potency is > 46 µM.
In the case of `CC(C)Cn1c(=O)n(C)c(=O)c2[nH]cnc21`, the Potency is > 46 µM.
For the compound `O=[N+]([O-])c1cccc2c(Br)[nH]nc12`, the Potency was > 46 µM.
